Data published in PubChem BioAssay (NCATS).
Inconclusive results are not listed. Entries that show only a call come without a potency. Active and inactive are the calls of the source. Unless noted, calls come from the whole dose curve.

Key:
[1] = target: Vitamin D3 receptor (Homo sapiens) (UniProt P11473); assay: qHTS assay for small molecule agonists of vitamin D receptor signaling (AID 588543)
Method in brief: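 GeneBLAzer VDR-UAS-bla HEK293T cells in 2% charcoal-stripped FBS medium were dosed with compound titrations for 16 h at 37 °C; CCF4 β-lactamase readout (405 nm ex, 460/530 nm em). EC50 and efficacy from Hill fits, normalized to 50 nM calcitriol (100%) and DMSO (0%).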

[2] = target: Thyroid hormone receptor beta (Homo sapiens) (UniProt P10828); assay: qHTS assay for small molecule agonists of thyroid hormone receptor beta signaling (AID 588545)
Method in brief: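 TR-UAS-bla GripTite HEK 293 cells (2500/well, medium with 2% charcoal/dextran FBS) were treated in agonist mode for 18 h at 37 C, titrated. Beta-lactamase was read by CCF4 ratio after 2 h; normalized to 10 nM T3 (100%) and DMSO, Hill-fitted for EC50 and efficacy.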

[3] = target: Thyroid hormone receptor beta (Homo sapiens) (UniProt P10828); assay: qHTS assay for small molecule antagonists of thyroid hormone receptor beta signaling (AID 588547; active = well fitted inhibition curve with a large enough effect in the signal ratio, with a control signal flat, not every such curve was filed as active; the % refers to the signal ratio;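 note: cells stimulated with 0.4 nM T3 agonist during compound exposure; series mostly up to about 77 µM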); details: TR-UAS-bla HEK293, beta-lactamase ratio, antagonist mode, 18 h
Method in brief: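 Inhibition of T3-driven (0.4nM final) beta-lactamase reporter activity was measured over 0.59 nM to 92 uM compound after 18 h at 37 C. The cells were GripTite HEK293 TR-UAS-bla in charcoal/dextran-stripped serum, with CCF4 ratio read-out and IC50 from Hill fits.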

[4] = qHTS assay for small molecule agonists of the antioxidant response element (ARE) signaling pathway (AID 651741; active = well fitted activation curve with a large enough effect in the signal ratio; the % refers to the signal ratio)
Method in brief: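 Seeding 2,000 ARE-bla HepG2 cells per well preceded a 5 h incubation at 37 C/5% CO2 and a 16 h compound exposure at 37 C. Beta-lactamase reporter activity was then quantified by fluorescence after 2 h with LiveBLAzer B/G FRET substrate.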

[5] = qHTS assay for small molecule activators of the p53 signaling pathway (AID 651743; active = well fitted activation curve with a large enough effect in the signal ratio, not every such curve was filed as active; the % refers to the signal ratio; note: series mostly up to about 92 µM); details: HCT-116 p53RE-bla, beta-lactamase FRET ratio, 16 h; stronger effect = higher value
Method in brief: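 Screen for p53 pathway agonists uses stably transfected p53RE-bla HCT-116 cells, 4,000 per well, treated 16 h at 37 C with compounds in DMSO.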

[6] = qHTS assay for small molecule activators of the nuclear factor-kappa B (NF-kB) signaling pathway (AID 651749; active = well fitted activation curve with a large enough effect in the signal ratio; the % refers to the signal ratio; note: series mostly up to about 77 µM); details: NF-kB-bla ME-180 cells, beta-lactamase FRET ratio, 16 h; stronger effect = higher value
Method in brief: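 Stably transfected ME-180 line; NF-kB response element upstream of beta-lactamase. Treatment: compound or DMSO, 16 hr. Detection: fluorescent FRET substrate.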

[7] = qHTS assay for environmental chemicals that activate the Aryl hydrocarbon Receptor (AhR) signaling pathway (AID 651777; active = well fitted curve in the direction sought with a large enough effect; an effect the other way counts as inactive or inconclusive; note: potency is the fitted concentration of half-maximal effect; nearly all actives have a fitted effect of over 15% in size); details: 1A2-DRE human hepatoma cells, luciferase, 24 h
Method in brief: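 AhR activation is scored as a rise in luciferase from a stable DRE–CYP1A2 promoter construct in human hepatoma cells. Treatment lasts 24 hr at 37 C; detection uses One-Glo after 30 min at room temperature.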

[8] = qHTS assay for small molecule agonists of retinoid X receptor alpha signaling (AID 588544); details: HEK293T RXRa-UAS-bla, beta-lactamase reporter, 18 h; 530 nm emission
Source text: (§1) NIH Chemical Genomics Center [NCGC] U.S. Environmental Protection Agency [EPA] National Institutes of Environmental Health Sciences [NIEHS] National Toxicology Program [NTP] NCGC Assay Overview The Retinoid X receptor (RXR), a nuclear hormone receptor is expressed in liver, spleen, placenta, epidermis, central nervous system. These receptors are able to form homo and heterodimers with other nuclear receptors and due to this heterodimerizing ability, RXR functions as master regulators producing diverse physiological effects. Three subtypes of RXR exist; alpha, beta and gamma. Retinoid X receptor alpha (RXR-alpha) has potential roles in metabolic signaling pathways, skin alopecia, dermal cysts, cardiac development, insulin sensitization etc. Therefore screening environmental chemicals on RXR-alpha signaling can be used for the studies focused on such therapeutic applications.
(§2) NCGC Assay Protocol Summary Using a beta-lactamase reporter-gene under control of Retinoid X receptor--alpha (RXR-alpha) response element, a cell-based assay [GeneBLAzer (RXR-alpha -UAS-bla assay developed by Invitrogen] was used to measure RXR-alpha ligands signaling. GeneBLAzer RXR-alpha -UAS-bla HEK293T cells were used with assay medium containing 2% charcoal-stripped FBS. The assay was performed in clear bottom black Greiner 1536-well plates. 9-cis-retinoic acid was used in the screen as the positive control. Library compounds were measured for their ability to stimulate the reporter gene activity. Compounds were screened in a titration series in 1536-well format. The fluorescence intensity (405 nm excitation, 460/530 nm emission) was measured using an EnVision plate reader. Data was normalized relative to 9-cis-retinoic acid control (500 nM, 100%), and DMSO only wells (basal, 0%). Concentration-response titration points for each compound were fitted to the Hill equation yielding concentrations of half-maximal stimulation (EC50) and maximal response (efficacy) values. qHTS protocol for RXR-alpha beta-lactamase assay in agonist mode [Step] [Parameter] [Value] [Description] 1. Reagent; 6 uL; 2500 cells/well 2. Incubation; 37 C for 4 hrs 3. Compounds; 23 nL; 0.59 nM to 92 uM 4. Controls (9-cis-retinoic acid); 23 nL, - One column with dose response, start 38 uM, 1:3 dilutions in duplicates - Final concentrations of 500 nM and 50 nM in two columns 5. Incubation; 37 C for 18 hrs 6. Detection reagent; 1 uL of CCF4-dye 7. Incubation; RT for 2 hrs 8. Detection; Fluorescence; Envision plate reader

[9] = target: Retinoic acid receptor RXR-alpha (Homo sapiens) (UniProt P19793); assay: as above
Source text: as §1, §2

[10] = qHTS assay for small molecule antagonists of retinoid X receptor alpha signaling (AID 588546; active = well fitted inhibition curve with a large enough effect in the signal ratio, with a control signal flat, not every such curve was filed as active; the % refers to the signal ratio); details: HEK293T RXRa-UAS-bla, beta-lactamase ratio, antagonist mode; measured here: W530 green channel, cytotoxicity proxy
Method in brief: (§3)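 Beta-lactamase reporter inhibition, read as CCF4 fluorescence ratio (ex 405, em 460/530 nm) after 2 h at RT. HEK293T UAS-bla cells, 2500/well, were stimulated with 9-cis-RA at 500 or 100 nM final alongside test compound for 18 h at 37 C.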

[11] = target: Retinoic acid receptor RXR-alpha (Homo sapiens) (UniProt P19793); assay: as above; details: HEK293T RXRa-UAS-bla, beta-lactamase ratio, antagonist mode
Method in brief: as §3

[12] = target: Voltage-gated inwardly rectifying potassium channel KCNH2 (Homo sapiens) (UniProt Q12809); assay: qHTS Assay for Small Molecule Inhibitors of the Human hERG Channel Activity (AID 588834; active = well fitted curve in the direction sought with a large enough effect; an effect the other way counts as inactive or inconclusive;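 note: top concentration of the series differs between compounds; lower thallium flux fluorescence means stronger hERG block; nearly all actives have a fitted effect of over 50% in size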)
Method in brief: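 U2OS cells transduced with hERG via BacMam (MOI ~100), plated 2000/well, loaded with FluxOR thallium dye, compound ~10 min, then stimulation buffer; fluorescence decrease read kinetically; AC50 from Hill fits.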

[13] = qHTS assay for small molecule disruptors of the mitochondrial membrane potential - 1 hr assay (AID 651754); note: nearly all actives have a fitted effect of over 35% in size
Method in brief: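 HepG2 cells, attached overnight at 37C, were exposed to compound or DMSO vehicle for 1 hr at 37C, 5% CO2, then stained with Mito-MPS dye for 30 min. Red aggregate versus green monomer fluorescence reports membrane potential.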

[14] = qHTS assay for small molecule disruptors of the mitochondrial membrane potential - 5 hr assay (AID 651755); note: nearly all actives have a fitted effect of over 40% in size
Method in brief: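 HepG2, 2,000 cells/well, overnight attach; cpd or DMSO 5 hr, 37C/5% CO2; Mito-MPS 30 min 37C; fluor 490/535 + 540/590 nm.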

[15] = target: Tumor necrosis factor (Homo sapiens) (UniProt P01375); assay: qHTS assay to identify small molecules that stimulate Tumor Necrosis Factor-alpha (TNF-alpha) secretion (AID 651757; active = well fitted curve in the direction sought with a large enough effect in the signal ratio; the % refers to the signal ratio)
Method in brief: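 THP-1 cells were exposed to compounds for 17 hrs at 37 C, after which secreted TNF-alpha was measured by homogeneous HTRF (TR-FRET) using cryptate- and XL665-labeled anti-TNF-alpha antibodies, read after 3 hr at room temperature.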

[16] = qHTS assay to identify small molecules that stimulate interleukin-8 (IL-8) secretion (AID 651758; active = well fitted activation curve with a large enough effect in the signal ratio; the % refers to the signal ratio)
Method in brief: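 Secreted IL-8 measured by TR-FRET sandwich (cryptate and XL665 antibodies) from THP-1 cells exposed to compound overnight (16 hrs, 37 C).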

[17] = target: Luciferin 4-monooxygenase (Photinus pyralis) (UniProt P08659); assay: Biochemical firefly luciferase enzyme assay for NPC (AID 624030; active = well fitted curve in the direction sought with a large enough effect; an effect the other way counts as inactive or inconclusive;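 note: purified P. pyralis luciferase at 10 nM with luciferin and ATP substrate; series mostly up to about 59 µM; nearly all actives have a fitted effect of over 70% in size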)
Method in brief: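 Direct inhibition of firefly luciferase enzyme (10 nM final, 50 mM Tris Acetate) assessed by luminescence within 5 minutes. Percent activity scaled between DMSO and PTC124 positive control, with concentration-effect curves classified by fit quality and response.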

[18] = S16 Schwann cell viability assay (CellTiter-Glo assay) (AID 624031; active = well fitted curve in the direction sought with a large enough effect; an effect the other way counts as inactive or inconclusive;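 note: native untransfected S16 rat Schwann cells; cellular ATP luminescence as a viability measure; series mostly up to about 58 µM; nearly all actives have a fitted effect of over 70% in size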)
Method in brief: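 Cells were seeded at 500-750 per well in phenol red-free DMEM with 10% FBS and left overnight. Compounds or DMSO were pinned in, incubation ran 24 h at 37 °C/5% CO2, then CellTiter-Glo reagent was added and luminescence measured.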

[19] = S16 Schwann cell PMP22 intronic element firefly luciferase assay (AID 624032; active = well fitted curve in the direction sought with a large enough effect; an effect the other way counts as inactive or inconclusive; note: series mostly up to about 58 µM; nearly all actives have a fitted effect of over 30% in size)
Method in brief: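 Luciferase reporter of PMP22 intronic-element expression in stably transfected S16 rat Schwann cells, read by ONE-Glo luminescence after 24 h compound exposure at 37 C. Activity scaled between DMSO (0%) and positive-control PTC124; concentration-effect curves quality-classified.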

[20] = S16 Schwann cell PMP22 intronic element beta-lactamase assay (AID 624044); note: nearly all actives have a fitted effect of over 15% in size
Method in brief: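 Rat S16 Schwann cells with beta-Lac driven by a PMP22 intronic element, compound-treated 24 h at 37 °C. LiveBLAzer FRET B/G read: 460 nm normalized to potassium clavulanate vs DMSO; 535 nm FRET as viability; concentration-effect curves classified.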

Luciferin 4-monooxygenase (Photinus pyralis), sequence (P08659 whole entry, looked up): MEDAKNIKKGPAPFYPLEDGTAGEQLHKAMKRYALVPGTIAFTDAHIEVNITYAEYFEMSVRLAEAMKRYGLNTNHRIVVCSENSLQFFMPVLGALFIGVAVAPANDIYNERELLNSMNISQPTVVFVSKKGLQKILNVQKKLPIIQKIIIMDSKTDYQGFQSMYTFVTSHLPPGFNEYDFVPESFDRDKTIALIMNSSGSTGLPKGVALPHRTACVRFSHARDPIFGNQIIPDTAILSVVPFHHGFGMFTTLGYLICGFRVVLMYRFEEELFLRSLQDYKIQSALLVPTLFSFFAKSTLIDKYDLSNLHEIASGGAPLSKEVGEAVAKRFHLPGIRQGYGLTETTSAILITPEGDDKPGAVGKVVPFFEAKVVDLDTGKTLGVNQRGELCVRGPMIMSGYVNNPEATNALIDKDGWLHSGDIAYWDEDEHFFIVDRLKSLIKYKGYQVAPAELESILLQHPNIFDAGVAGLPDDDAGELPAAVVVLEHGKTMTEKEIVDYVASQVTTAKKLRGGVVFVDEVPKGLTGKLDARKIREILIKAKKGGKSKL
Vitamin D3 receptor (Homo sapiens), sequence (P11473 whole entry, looked up): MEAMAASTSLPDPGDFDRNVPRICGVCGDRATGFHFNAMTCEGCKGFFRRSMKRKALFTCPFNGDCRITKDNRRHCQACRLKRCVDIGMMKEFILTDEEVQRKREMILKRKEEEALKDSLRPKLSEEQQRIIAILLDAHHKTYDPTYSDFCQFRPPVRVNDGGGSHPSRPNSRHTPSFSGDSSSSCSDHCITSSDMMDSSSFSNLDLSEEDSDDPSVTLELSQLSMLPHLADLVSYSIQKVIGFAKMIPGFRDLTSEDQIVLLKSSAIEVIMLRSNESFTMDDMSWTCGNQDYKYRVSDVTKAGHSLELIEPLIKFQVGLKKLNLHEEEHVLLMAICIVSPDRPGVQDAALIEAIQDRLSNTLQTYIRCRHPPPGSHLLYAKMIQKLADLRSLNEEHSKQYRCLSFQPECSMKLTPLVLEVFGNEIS
Thyroid hormone receptor beta (Homo sapiens), sequence (P10828 whole entry, looked up): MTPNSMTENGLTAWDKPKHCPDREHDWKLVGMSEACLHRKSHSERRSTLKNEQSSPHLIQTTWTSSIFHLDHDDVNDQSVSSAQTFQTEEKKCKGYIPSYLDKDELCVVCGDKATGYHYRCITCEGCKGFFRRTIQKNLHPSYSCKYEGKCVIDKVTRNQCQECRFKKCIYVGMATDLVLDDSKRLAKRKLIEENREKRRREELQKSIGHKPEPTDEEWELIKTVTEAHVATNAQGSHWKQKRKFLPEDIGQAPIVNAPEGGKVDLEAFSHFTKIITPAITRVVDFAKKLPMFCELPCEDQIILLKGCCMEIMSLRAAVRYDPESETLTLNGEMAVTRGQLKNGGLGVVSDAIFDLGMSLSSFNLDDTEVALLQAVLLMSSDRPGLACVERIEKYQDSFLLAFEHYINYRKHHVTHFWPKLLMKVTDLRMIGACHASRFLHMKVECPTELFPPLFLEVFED
Retinoic acid receptor RXR-alpha (Homo sapiens), sequence (P19793 whole entry, looked up): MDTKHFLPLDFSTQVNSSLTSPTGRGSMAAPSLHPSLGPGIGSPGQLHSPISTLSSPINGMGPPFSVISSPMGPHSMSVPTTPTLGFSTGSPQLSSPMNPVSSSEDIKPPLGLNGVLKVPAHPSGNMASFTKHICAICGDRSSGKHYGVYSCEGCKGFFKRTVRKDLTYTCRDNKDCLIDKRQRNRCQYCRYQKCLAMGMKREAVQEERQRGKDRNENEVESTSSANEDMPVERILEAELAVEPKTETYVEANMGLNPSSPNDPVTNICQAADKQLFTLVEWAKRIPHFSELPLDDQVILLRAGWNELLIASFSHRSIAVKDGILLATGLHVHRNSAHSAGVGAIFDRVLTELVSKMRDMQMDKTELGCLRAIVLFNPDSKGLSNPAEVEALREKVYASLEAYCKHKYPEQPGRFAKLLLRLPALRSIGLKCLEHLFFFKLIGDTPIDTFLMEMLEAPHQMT
Voltage-gated inwardly rectifying potassium channel KCNH2 (Homo sapiens), sequence (Q12809 whole entry, looked up): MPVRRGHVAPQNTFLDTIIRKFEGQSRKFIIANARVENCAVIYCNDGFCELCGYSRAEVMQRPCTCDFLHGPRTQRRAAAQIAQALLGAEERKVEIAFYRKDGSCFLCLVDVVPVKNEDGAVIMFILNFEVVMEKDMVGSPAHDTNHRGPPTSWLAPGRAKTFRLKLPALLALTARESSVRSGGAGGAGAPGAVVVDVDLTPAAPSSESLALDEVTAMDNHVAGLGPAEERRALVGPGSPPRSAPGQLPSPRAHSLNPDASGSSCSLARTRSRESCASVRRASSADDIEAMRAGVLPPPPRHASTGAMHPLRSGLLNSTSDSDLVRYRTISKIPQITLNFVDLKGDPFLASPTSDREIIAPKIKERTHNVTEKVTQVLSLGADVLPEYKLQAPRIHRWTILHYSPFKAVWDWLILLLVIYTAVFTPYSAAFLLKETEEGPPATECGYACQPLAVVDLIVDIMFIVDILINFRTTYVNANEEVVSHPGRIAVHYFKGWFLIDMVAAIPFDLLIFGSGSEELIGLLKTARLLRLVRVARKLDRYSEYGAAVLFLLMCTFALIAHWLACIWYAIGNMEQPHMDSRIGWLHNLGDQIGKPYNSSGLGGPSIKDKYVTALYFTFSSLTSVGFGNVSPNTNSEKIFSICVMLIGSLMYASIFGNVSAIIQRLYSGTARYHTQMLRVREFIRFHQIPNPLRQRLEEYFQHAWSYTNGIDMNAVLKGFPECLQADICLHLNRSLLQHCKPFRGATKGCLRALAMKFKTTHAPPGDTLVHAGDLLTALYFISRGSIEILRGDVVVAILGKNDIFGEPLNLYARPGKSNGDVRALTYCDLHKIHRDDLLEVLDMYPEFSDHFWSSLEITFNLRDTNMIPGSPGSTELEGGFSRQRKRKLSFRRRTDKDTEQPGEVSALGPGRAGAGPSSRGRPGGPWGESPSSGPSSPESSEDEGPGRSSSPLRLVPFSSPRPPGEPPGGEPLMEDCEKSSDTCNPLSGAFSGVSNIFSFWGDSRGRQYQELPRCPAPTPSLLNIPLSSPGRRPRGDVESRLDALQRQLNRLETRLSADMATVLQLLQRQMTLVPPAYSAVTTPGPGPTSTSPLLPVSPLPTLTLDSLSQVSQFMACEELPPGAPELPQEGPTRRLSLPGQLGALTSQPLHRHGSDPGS
Tumor necrosis factor (Homo sapiens), sequence (P01375 whole entry, looked up): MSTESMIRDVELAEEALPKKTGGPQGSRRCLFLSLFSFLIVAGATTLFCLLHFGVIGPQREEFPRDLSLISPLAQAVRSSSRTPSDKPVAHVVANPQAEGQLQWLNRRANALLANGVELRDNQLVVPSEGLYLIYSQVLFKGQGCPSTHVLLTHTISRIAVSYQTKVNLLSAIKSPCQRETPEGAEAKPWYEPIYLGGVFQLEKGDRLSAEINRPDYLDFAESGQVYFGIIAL

O=C(/C=C/C=C/c1ccc2c(c1)OCO2)N1CCCCC1
outcome [1]: inactive
outcome [2]: inactive
activity change % (negative = inhibition) [3]: -4.09% (inactive)
outcome [4]: inactive
activation [5]: -2.18% (inactive)
activation [6]: -1.08% (inactive)
Potency [7]: 14.1 µM (active)

C=C1C[C@]23C[C@@]1(O)CC[C@H]2[C@@]12C=C[C@H](O)[C@@](C)(C(=O)O1)[C@H]2[C@@H]3C(=O)O
outcome [1]: inactive
max response [8]: -10.6%
outcome [9]: inactive
outcome [2]: inactive
max response [10]: 4.31%
max response [11]: 6.93% (inactive)
activity change % (negative = inhibition) [3]: 23.9% (inactive)
outcome [12]: inactive
outcome [4]: inactive
outcome [13]: inactive
outcome [14]: inactive
outcome [15]: inactive

COc1ccc(CCC(=O)c2c(O)cc(O[C@@H]3O[C@H](CO)[C@@H](O)[C@H](O)[C@H]3O[C@@H]3O[C@@H](C)[C@H](O)[C@@H](O)[C@H]3O)cc2O)cc1O
outcome [1]: inactive
max response [8]: 1.28%
outcome [9]: inactive
outcome [2]: inactive
max response [10]: -15.7%
max response [11]: 10.3% (inactive)
activity change % (negative = inhibition) [3]: -11.4% (inactive)
outcome [12]: inactive
outcome [4]: inactive
activation [5]: -3.41% (inactive)
activation [6]: -2.14% (inactive)
outcome [13]: inactive
outcome [14]: inactive
outcome [16]: inactive

CCC(=O)OCC(=O)[C@@]1(OC(=O)CC)[C@@H](C)C[C@H]2[C@@H]3CCC4=CC(=O)C=C[C@]4(C)[C@@]3(F)[C@@H](O)C[C@@]21C
outcome [17]: inactive

CCc1cccc2c3c([nH]c12)[C@@](CC)(CC(=O)O)OCC3
outcome [17]: inactive
outcome [18]: inactive
outcome [19]: inactive
outcome [20]: inactive

CCOC(=O)C(CCc1ccccc1)NC(C)C(=O)N1Cc2ccccc2CC1C(=O)O (configuration not stated)
outcome [17]: inactive
outcome [18]: inactive
outcome [19]: inactive
outcome [20]: inactive
